Compound activity as filed in PubChem.
Hits are enriched below; roughly 2.8% of the tested compounds scored in any of these assays.
PG9 Ab binder = small molecules binding HIV-1 gp120 antibody PG9. TR-FRET gp120-PG9 antibody binding. inhibition, % at 6.7 µM. actives 0.43% (n = 360,000). AID 624416; in the data active means inhibition above about 8.5%
PP1 counter = PP1-alpha (human) inhibition in PP5 counter-screen. AID 2235. purified PP1alpha, OMFP fluorescence. inhibition, % at 6.7 µM. P62136. actives 0.9% (n = 320,000);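 active means inhibition above the mean inhibition of all tested compounds plus 3 SD, computed separately for each screening campaign, cut at about 15% in these data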
PP5 primary = inhibitors of human protein phosphatase 5 (PP5) | P53041 | purified PP5c, OMFP substrate fluorescence | inhibition, % at 6.7 µM | actives 0.18% (n = 320,000) | AID 1987;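 active means inhibition above the campaign's mean inhibition across all tested compounds plus 3 SD, cut at about 9.5% in these data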
Rev-erbA mod = modulates human Rev-erb alpha binding to DNA; Rev-erbα–FITC-DNA binding, fluorescence polarization, 90 min; activity, % at 10 µM; actives 0.79% (n = 370,000); AID 1259318;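 active means activity above about 14%, limit read from the data; passing the limit was not always enough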
proKLK7 act = activates the human kallikrein-7 zymogen | P49862 | purified proKLK7, EDANS-DABCYL substrate fluorescence; 100% is mature enzyme control, 0% vehicle | activation, % at 7 µM | actives 0.9% (n = 370,000) | AID 652039;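 active means activation above the mean of all tested compounds plus 3 SD, computed per campaign excluding outliers beyond control limits, cut at about 13% in these data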
Target sequence (P49862 whole entry, looked up): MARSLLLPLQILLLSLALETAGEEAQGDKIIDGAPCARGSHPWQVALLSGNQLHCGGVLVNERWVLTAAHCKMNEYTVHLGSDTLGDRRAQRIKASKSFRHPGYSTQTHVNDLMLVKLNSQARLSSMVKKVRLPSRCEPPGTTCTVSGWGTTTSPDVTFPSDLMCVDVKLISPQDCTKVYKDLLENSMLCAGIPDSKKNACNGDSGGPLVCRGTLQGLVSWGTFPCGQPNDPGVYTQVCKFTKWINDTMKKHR
JMJD2C inh = human JMJD2C demethylase inhibition; GST-JMJD2C(1-420) H3K9me3 demethylation, DELFIA europium; inhibition, % at 2.35 µM; actives 0.069% (n = 330,000);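 active means more than half of a compound's replicate wells show inhibition beyond 50%, single wells judged on their own value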;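 further: signal counts dimethyl H3K9 product captured on neutravidin plate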
Target sequence (Q9H3R0 1-420 limits assumed): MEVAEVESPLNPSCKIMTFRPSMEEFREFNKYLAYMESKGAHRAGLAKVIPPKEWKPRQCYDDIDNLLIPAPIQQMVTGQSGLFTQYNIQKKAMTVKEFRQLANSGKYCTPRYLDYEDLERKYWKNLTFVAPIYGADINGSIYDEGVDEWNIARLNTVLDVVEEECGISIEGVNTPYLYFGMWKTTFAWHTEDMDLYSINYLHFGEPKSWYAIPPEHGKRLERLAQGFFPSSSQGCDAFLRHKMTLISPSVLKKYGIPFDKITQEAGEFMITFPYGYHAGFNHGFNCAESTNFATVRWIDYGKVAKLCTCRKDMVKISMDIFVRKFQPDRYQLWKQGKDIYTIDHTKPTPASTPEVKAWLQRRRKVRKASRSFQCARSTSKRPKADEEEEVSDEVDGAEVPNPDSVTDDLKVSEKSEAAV
PP5 inh confirm = PP5 (human) inhibition, confirmation; inhibition, % at 6.7 µM; actives 22% (n = 460); Purified PP5, fluorogenic phosphatase substrate, fluorescence; AID 2331; shares compounds with PP5 primary; in the data active means inhibition above about 9.5%
PP1 counter 3x = counter-screen for PP5 inhibitors: human PP1 phosphatase inhibition. shares compounds with PP5 primary. PP1 enzyme, fluorescent phosphatase substrate. inhibition, % at 6.7 µM. actives 4% (n = 460); in the data active means inhibition above about 16%
Of the large screens only hits and unclear results are named; the others gave an inactive call (follow-up assays come after a bar, where shown).

CCCc1cc2c(cc1NS(=O)(=O)c1ccc(CCNC(C)=O)cc1)OCO2	PP5 primary 10.7 | PP5 inh confirm inactive | PP1 counter 3x inactive
CCc1ccc(C2=NN(c3ccc(S(N)(=O)=O)cc3)C(c3ccc(F)cc3)C2)cc1 (stereo not drawn)	PP5 primary 12.0 | PP5 inh confirm inactive | PP1 counter 3x inactive
NNC(=O)c1cc(-c2cccs2)nc2ccccc12	PP5 primary 14.9 | PP5 inh confirm inactive | PP1 counter 3x inactive
COc1ccccc1NC(=O)CSc1nc(N)cc(N)n1	none
Cc1[nH]n2c(=O)c3c(nc2c1-c1cccc2ccccc12)CCC3	none
NS(=O)(=O)c1ccc(Nc2nc3ccccc3nc2NS(=O)(=O)c2cccc([N+](=O)[O-])c2)cc1	PP5 primary 10.9 | PP5 inh confirm inactive | PP1 counter 3x inactive
O=C(Nc1ccccc1C(=O)N1CCOCC1)C1CC(=O)N(C2CCCC2)C1 (stereo not drawn)	PP5 primary 13.5 | PP5 inh confirm inactive | PP1 counter 3x inactive
CO/N=C/c1ccc(Sc2ccccc2)c([N+](=O)[O-])c1	none
COC(=O)C1=C(C)N(C)C(=NCc2cccc(C(F)(F)F)c2)NC1c1cccc(Cl)c1 (stereo not drawn)	none (no result: PP1 counter, PP5 primary, JMJD2C inh)
CCN(CC)S(=O)(=O)c1cc(C(=O)Nc2nncs2)c(Cl)cc1Cl	PP5 primary 11.1 | PP5 inh confirm inactive | PP1 counter 3x inactive
Cn1c(=O)c2[nH]c(-c3cccnc3)nc2n(C)c1=O	PP5 primary 13.7 | PP5 inh confirm inactive | PP1 counter 3x inactive
Cc1ccc(NS(=O)(=O)c2ccc(NC(=O)c3cccc(NC(=O)C(C)C)c3)cc2)cc1	PP5 primary 9.8 | PP5 inh confirm inactive | PP1 counter 3x inactive
CCCCCCCC(=O)OCC(=O)[C@@]1(O)CC[C@H]2[C@@H]3CCC4=CC(=O)CC[C@]4(C)[C@H]3[C@@H](O)C[C@@]21C	PP5 primary 11.1 | PP5 inh confirm inactive | PP1 counter 3x inactive
CC1(C)CC(=O)C=C(c2ccccc2F)C1=O	none (no result: PP1 counter, PP5 primary, JMJD2C inh)
COc1ccc(CNC(=O)C[C@H]2C[C@H](C(=O)N(C(C)C)C(C)C)[C@@]3(C)c4[nH]c5cc(CCC(=O)N(C)C)ccc5c4CCN3C2=O)cc1OC	none (no result: PP1 counter, PP5 primary, JMJD2C inh)
CC1(NC(=O)CCc2nc3sc4c(c3c(=O)[nH]2)CCCC4)CCS(=O)(=O)C1 (stereo not drawn)	PP5 primary 10.3 | PP5 inh confirm inactive | PP1 counter 3x inactive
CCN(CC)CCN(Cc1cc2cc3c(cc2[nH]c1=O)OCO3)C(=S)NCCCOC	PP5 primary 11.8 | PP5 inh confirm inactive | PP1 counter 3x inactive
COc1cccc(N2CCN(c3nc(C)cc(C)c3C#N)CC2)c1	none
COc1ccc(CNC(=O)COc2cc3c(c4oc(=O)cc(C)c24)CCC(C)(C)O3)cc1	JMJD2C inh inconclusive
O=C(CSc1ccc(Cl)cc1)N1CCN(c2ccc([N+](=O)[O-])cc2Cl)CC1	none
Nc1c(C(O)(C(F)(F)F)C(F)(F)F)cc(C(O)(C(F)(F)F)C(F)(F)F)c2ccccc12	PP5 primary 12.6 (no result: PG9 Ab binder, Rev-erbA mod, proKLK7 act) | PP5 inh confirm 14.6 | PP1 counter 3x inactive
Cc1ccc(NC(=O)C2CC3CCC2C3)cc1 (stereo not drawn)	none (no result: PG9 Ab binder, PP1 counter, PP5 primary, proKLK7 act, JMJD2C inh)
CCCc1cc(=O)oc2cc(OC(C)C(=O)NCC3CCC(C(=O)O)CC3)c(Cl)cc12 (stereo not drawn)	none
COc1ccccc1C(=O)N1CCC(Oc2cccnc2)CC1	none (no result: PG9 Ab binder, PP1 counter, PP5 primary, JMJD2C inh)
CCOC(=O)C1CSCCS(=O)(=O)N1Cc1ccc(F)cc1 (stereo not drawn)	none (no result: PP1 counter, PP5 primary, JMJD2C inh)
CCCCCC(=O)Nc1ccc2oc(-c3cccnc3)nc2c1	none
CC(C)c1cc(C(=O)N/N=C/c2c[nH]c3ccccc23)n[nH]1	PP5 primary 9.8 | PP5 inh confirm inactive | PP1 counter 3x inactive
COCCN1C=C2C(=O)C(C)(OC(=O)CCC(=O)OC)C(=O)C=C2C=C1C1CC1 (stereo not drawn)	PP5 primary 17.3 (no result: PG9 Ab binder, Rev-erbA mod, proKLK7 act) | PP5 inh confirm 42.8 | PP1 counter 3x 16.8
COc1ccc(CCC(=O)Nc2nnc(C(C)(C)C)s2)cc1	PP5 primary 12.6 | PP5 inh confirm inactive | PP1 counter 3x inactive
CCN(CC)CCCN(Cc1cc2cc3c(cc2[nH]c1=O)OCO3)C(=S)NCCCOC	none
NC(=O)c1cccc(-c2cc(Nc3ccc(OC(F)(F)F)cc3)ncn2)c1	PP5 primary 10.1 | PP5 inh confirm inactive | PP1 counter 3x inactive
CCCCCCc1cc2cc(C(=O)NCc3ccccc3)c(=N)oc2cc1O	none
COc1ccc(C2NC(=O)c3ccccc3O2)c(OC)c1OC (stereo not drawn)	none
CCCCCCOc1ccc(C(=O)n2cnc(N)n2)cc1	PP5 primary 12.1 | PP5 inh confirm inactive | PP1 counter 3x inactive
O=[N+]([O-])c1cc(/C=N/O)ccc1Sc1ccccc1	PP5 primary 10.0 | PP5 inh confirm inactive | PP1 counter 3x inactive
COc1ccccc1N1C(=O)S/C(=C\c2ccc(C)s2)C1=O	none
Cc1ccc(S(=O)(=O)Nc2ccc(NC(=O)Nc3cccc(C(F)(F)F)c3)cc2)cc1	PP5 primary 10.7 | PP5 inh confirm inactive | PP1 counter 3x inactive
CC(C)CC1C(=O)N2CCC[C@H]2C2(O)O[C@](NC(=O)C3C=C4c5cccc6[nH]c(Br)c(c56)C[C@H]4N(C)C3)(C(C)C)C(=O)N12 (stereo partly drawn)	none (no result: PG9 Ab binder, PP1 counter, PP5 primary, proKLK7 act, JMJD2C inh)
CC(C)(C)NCC(O)COc1cccc2c1CCCC2=O (stereo not drawn)	none (no result: PG9 Ab binder, PP1 counter, PP5 primary, proKLK7 act, JMJD2C inh)
CC(C)Oc1cc(NC(=O)CS(=O)CC(=O)Nc2cccc(C(F)(F)F)c2)c(Cl)cc1Cl (stereo not drawn)	PP5 primary 12.8 (no result: Rev-erbA mod) | PP5 inh confirm inactive | PP1 counter 3x inactive
CCc1ccc(NC(=O)CSc2nc(NS(=O)(=O)c3ccccc3)cc(=O)[nH]2)cc1	none (no result: PP1 counter, PP5 primary)
CCOC(=O)[C@@]12CCC3=C1N(CCC3)C(=O)[C@H](CC(=O)N1CCOCC1)C2	none (no result: PG9 Ab binder, PP1 counter, PP5 primary, JMJD2C inh)
O=S1(=O)c2ccc(Br)cc2OC[C@@H](c2ccccc2)N1Cc1cn(CCC2OCCCO2)nn1	none (no result: PG9 Ab binder, PP1 counter, PP5 primary, JMJD2C inh)
COC(=O)CC#C[C@H](C)[C@@H](NS(C)(=O)=O)C(C)(C)COCc1ccccc1	none (no result: PP1 counter, PP5 primary, JMJD2C inh)
FC(F)C(F)(F)C(F)(F)C(F)(F)c1cc(-c2ccccc2)n[nH]1	PP5 primary 10.8 | PP5 inh confirm 9.7 | PP1 counter 3x inactive
COC(=O)CCC(=O)OC1(C)C(=O)C=C2C=C(C3CC3)N(C3CC3)C=C2C1=O (stereo not drawn)	PP5 primary 14.7 | PP5 inh confirm 43.0 | PP1 counter 3x 18.4
O=C1C(Cl)=C(N2CCN(c3ccccc3[N+](=O)[O-])CC2)C(=O)c2ccccc21	PP5 primary 13.6 | PP5 inh confirm 24.4 | PP1 counter 3x inactive
